In the test the test system is hN + hpA co-culture (H1 iNGN2 human neurons + human primary astrocytes). Put plainly: presynaptic density (SYNAPSIN1 puncta per MAP2 neurite area), Z-score vs DMSO controls; higher = more presynaptic puncta (synapse-promoting). The note with it: 3 µM; 72 h.
Take `O=C(Nc1ccccc1)c1cc([N+](=O)[O-])ccc1Cl`: the “presynaptic density (Z-score)” value was -0.00538.

Take `COc1ccccc1N1CCN(CC(O)COc2cccc3ccccc23)CC1` (stereo not drawn): the “presynaptic density (Z-score)” value is -0.464. The value for `CNC(=O)c1cc(Oc2ccc(NC(=O)Nc3cc(C(C)(C)C)nn3-c3ccc4ncccc4c3)c(F)c2)ccn1` [DCC-2036 (Rebastinib)] was 0.594.

These data come from the supplement of paper PMC10121225.
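Also: immunostained co-cultures imaged by high-content microscopy, Z-score per plate against mean and SD of 0.1% DMSO wells, compounds added on differentiation day 18, analysed day 21.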
